Test results as given in PubChem BioAssay AID1347426 (Functional Genomics Laboratory (NCATS/FGL), 2020).
In all, about 31,000 sequences went through this assay and about 1,400 (4.5%) were called active. The sample as a whole holds a higher share of actives than the screen did. Values without a mark were called inactive.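 The calls were made as follows: active = median seed-adjusted z-score above 1 or below -1; inactive = the rest.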

Experiment: Novel Modifiers of Survival Motor Neuron (SMN) Protein: Gene Identification via Genome-wide siRNA Screen;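 also: luminescence tracks full-length SMN protein made from the SMN2 reporter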
Conditions: HEK293T SMN2-luciferase reporter, siRNA knockdown, 72 h; actives lie on both sides
Outline: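 Luciferase signal, proportional to full-length SMN made from an SMN2 cDNA reporter in stable HEK293T cells, was read 72 h after siRNA reverse transfection. Values were expressed as MAD scores after non-targeting-control normalization and log10 conversion; seed analysis flagged off-targets.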

In order of falling median seed-adjusted z-score:
1. GAACUAGGAGAUACAAUAUTT against ELOVL6  0.742
2. AGAAUACGAUGACCACCAATT against RING1  0.685
3. AGAGGGCACUGGACCUGAATT against UQCRB  0.348
4. GGAACUCUAUGGUCAUCUATT against SSTR1  0.285
5. CCAGUCACUGCAUAACAUUTT against PSMD9  0.266
6. GACGCGGUAUGUAGACAUATT against NAT8B  0.206
7. GGACCAGAACCACAAGCAATT against GHSR  0.18
8. GAUCAAGACUCUGCGCCUATT against HAND1  0.161
9. GACUACGACUGGUUCUUCATT against CSGLCA-T  0.146
10. GAUCAUCUCUGAAACAGCATT against GYG1  0.119
11. CUCCUAAAGUGCAUCGCAATT against GUF1  0.119
12. CCUGCAGAAUAACCUGAUATT against OPTC  0.0953
13. CCAAUGAUGUAUGAUCUAATT against UBE3A  0.0949
14. CCAGAGAAAUGAGAUUGGATT against ZNF195  0.0753
15. UGAACGCAGUCAUCCGGAATT against MAPK15  0.0724
16. CAGUCGUUGCUGUCAAAAATT against RGS9  0.0665
17. GGAUGUUCCAAAUCACGGATT against MBTD1  0.0649
18. GAGCAGAUCGAGAUCAAAATT against EVI5L  0.0497
19. GCACAAUUGAAAACUUCAATT against CYSLTR2  0.0461
20. CAUGUUAAUUGUUAAGGAUTT against WFDC8  0.0427
21. GAUCCAAUGUAAACGUGGATT against GRLF1  0.0307
22. GCCUCGAGCCUAUUCGUUATT against PCDHB4  0.00998
23. CGGUUAGAUUUGGACAGUATT against ARHGAP9  0
24. GCAUACAUCAUGACCGUCATT against DUSP22  0
25. CCAAAGGAGUCAGCACUGUTT against PLXNA1  0
26. GGAGAGGAUUAUUUCCGCATT against SDR9C7  0
27. CGAAUAUACCAGGACGAAATT against SATB1  0
28. GCUUGUUCGGCUACACGAATT against CYP8B1  0
29. GCAAAGUGCCGAAACAAGATT against ATF3  -0.000485
30. GGAAAUUCAGGUACGGAUATT against ADAMTS4  -0.0153
31. GAUUUCUAAUUAACACAAUTT against POLR1D  -0.0409
32. GGAAGAAUGUGGUUUGCGATT against GFOD2  -0.0447
33. CUAAAAGACCGAACAAUAATT against HNRPUL1  -0.047
34. CGUCAAAAGAGCCCAUAAATT against ENPP5  -0.0499
35. GCUGCAUUGUGGGUGAUGATT against PTGIR  -0.0806
36. GGAUCGGAUAAAUAACAGUTT against HEY2  -0.0831
37. CAGCCUUCAUGAGAUGUUATT against AMPD3  -0.0865
38. GGAUUGCCCAGGGUUCCUATT against DGKQ  -0.0985
39. UGCUCUCUGUUGCAUUGAATT against IAPP  -0.157
40. CAUUCGACAUAGAAGAGUUTT against ZNF551  -0.171
41. UCCUUUAACUCGACAGUCATT against DRG2  -0.175
42. GUAUUCCAGCGAAUCCGAUTT against PAK7  -0.202
43. CCUGGAAACUACAAGCCCATT against SIRT3  -0.341
44. GGAUUAUUCCUACCUAAUUTT against CDYL2  -0.379
45. GGGAAGCUAUGCGAAAUUATT against RBPJ  -0.452
46. CUCUUCACGUCUGACCUGATT against HTR6  -0.463
47. GCCUGUCCCUAGCAUUGUUTT against CES2  -0.47
48. GGACUAUAAAUCCAGCUUUTT against TOMM34  -0.503
49. GCCGAUACCUUCACUCGAATT against TAP1  -0.506
50. GGCCCAAGAUCUUCCCUAATT against GPR179  -0.513
51. GCCUGCAAGUGAAGCGGAATT against PRMT1  -0.596
52. GGAGCAGUAUUGACAACAATT against NUFIP1  -0.673
53. CCCAUAUGAUUACCCAUUUTT against MYH2  -0.73
54. AGUCAAGAACAAUACCCAATT against SNRPD2  -0.849

With GGAAGAAGGUUCUCAAACATT against RETSAT the median seed-adjusted z-score was -1.7 (active).
For GGACUUGGUUUUUCGUACATT against MED14, the median seed-adjusted z-score was -3.22 (active).
With GGUUACAAGCGGUUUGGUATT against COLEC12 the median seed-adjusted z-score was -1.04 (active).
With CGGACAUUCGUGCAAAGAATT against PRPF6 the median seed-adjusted z-score was -1.06 (active).
For GCUUCAUUGAGUACGAGAATT against PUF60, the median seed-adjusted z-score was 2.26 (active).
With GAAUUGCUGAUAAACCUAUTT against SMNDC1 the median seed-adjusted z-score was -1.54 (active).
In the case of GCAGUUGAAUUAUCACAGUTT against UQCRFS1, the median seed-adjusted z-score is reported as -1.28 (active).
With GCAAGUUGGAGAACGAGUATT against MED8 the median seed-adjusted z-score was -1.61 (active).
With CCAUCAUCCGGGAUGAGGATT against NPEPL1 the median seed-adjusted z-score was 1.12 (active).
For UACUGUCUCUAGUCUUUUUTT against SEC11B, the median seed-adjusted z-score was 1.04 (active).
For GGUUCAUGUUUGCAAUCUUTT against POLR2B, the median seed-adjusted z-score was -4.81 (active).
With CAUCAGAUCUUGAUCAGUUTT against NKTR the median seed-adjusted z-score was -1.1 (active).
With GAGCAGCUCUUAAGCAACATT against SAPS1 the median seed-adjusted z-score was 1.16 (active).
For GGACAGUCUUCUGUAUGCATT against RBM39, the median seed-adjusted z-score was -1.82 (active).
With CAACCUGCUCUACAGCAAATT against PRSS27 the median seed-adjusted z-score was 1.03 (active).
